According to PubChem BioAssay AID504885 (Johns Hopkins Ion Channel Center, 2011):
Active and inactive are the calls of the source.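 Rule for the calls: active = TRPC6 cation channel blocked by over 30% at any dose tested, plus a fitted dose response curve; inactive = the rest.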

Each compound was assayed against Short transient receptor potential channel 6 (Mus musculus) (UniProt Q61143) (assay: potency of TRPC6 cation channel blockers – HEK293 cells, membrane potential dye, set 2, SAR follow-up (AID 504885)). Settings: acetylcholine-stimulated; series mostly up to 20 µM.
Sequence of Short transient receptor potential channel 6 (Mus musculus) (Q61143 whole entry, looked up): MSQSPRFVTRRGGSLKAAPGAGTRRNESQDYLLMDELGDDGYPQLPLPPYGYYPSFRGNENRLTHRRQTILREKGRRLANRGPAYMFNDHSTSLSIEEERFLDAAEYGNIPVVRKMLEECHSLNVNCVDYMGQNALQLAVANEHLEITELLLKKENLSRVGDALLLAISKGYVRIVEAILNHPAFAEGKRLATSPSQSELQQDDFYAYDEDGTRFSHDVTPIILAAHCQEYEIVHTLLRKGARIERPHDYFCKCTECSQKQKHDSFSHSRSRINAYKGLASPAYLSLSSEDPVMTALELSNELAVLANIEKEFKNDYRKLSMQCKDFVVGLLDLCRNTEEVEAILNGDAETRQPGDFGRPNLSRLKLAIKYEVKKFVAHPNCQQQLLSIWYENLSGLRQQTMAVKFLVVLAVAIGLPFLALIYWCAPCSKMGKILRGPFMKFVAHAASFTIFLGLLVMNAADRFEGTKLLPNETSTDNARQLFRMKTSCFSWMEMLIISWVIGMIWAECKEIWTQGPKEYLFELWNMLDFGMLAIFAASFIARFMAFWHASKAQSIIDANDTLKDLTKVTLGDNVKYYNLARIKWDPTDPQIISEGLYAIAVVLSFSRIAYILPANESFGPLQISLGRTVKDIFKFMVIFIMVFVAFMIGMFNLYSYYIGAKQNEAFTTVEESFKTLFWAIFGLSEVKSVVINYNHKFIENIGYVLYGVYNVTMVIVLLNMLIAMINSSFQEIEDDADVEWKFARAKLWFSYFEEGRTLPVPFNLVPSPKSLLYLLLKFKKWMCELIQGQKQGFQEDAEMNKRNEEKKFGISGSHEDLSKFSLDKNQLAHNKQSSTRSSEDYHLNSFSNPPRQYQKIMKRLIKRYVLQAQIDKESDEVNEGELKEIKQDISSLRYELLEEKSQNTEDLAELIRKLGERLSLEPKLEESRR

outcome, inactive:
Cc1ccc(C)c(N2CCN(C(=O)c3ccc4nsnc4c3)CC2)c1, CN1CCC(N2CCN(Cc3ccc4nsnc4c3)CC2CCO)CC1 (stereo not given), CC(C)CCN1CCN(Cc2ccc3nsnc3c2)CC1CCO (stereo not given), CN1CCN(Cc2ccc3nsnc3c2)CC1CCO (stereo not given), CSCc1cc(N(C)c2ccccc2)nc(-c2ccccn2)n1, CSCc1cc(N2CCOCC2)nc(-c2ccccn2)n1, O=S(=O)(Cc1cc(N2CCOCC2)nc(-c2ccccn2)n1)c1ccccc1, Clc1ccc(SCc2cc(N3CCCCC3)nc(-c3ccccn3)n2)cc1, CC(C)N1CCN(Cc2ccc3nsnc3c2)CC1CCO (stereo not given), Cc1cccc(CN2CCN(Cc3ccc4nsnc4c3)CC2CCO)n1 (stereo not given), O=S(=O)(Cc1cc(N2CCN(c3ccccc3)CC2)nc(-c2ccccn2)n1)c1ccccc1, OCCC1CN(Cc2ccc3nsnc3c2)CCN1CCCc1ccccc1 (stereo not given), Cc1ccccc1CN1CCN(Cc2ccc3nsnc3c2)CC1CCO (stereo not given), CC(C)CN1CCN(Cc2ccc3nsnc3c2)CC1CCO (stereo not given), CC(C)N1CCC(N2CCN(Cc3ccc4nsnc4c3)CC2CCO)CC1 (stereo not given)
